Measurements as given in patent publication US20220098591, “STEM-LOOP COMPOSITIONS AND METHODS FOR INHIBITING VASCULAR ENDOTHELIAL GROWTN FACTOR” (DRIVE THERAPEUTICS LLC, published 2022).

target: VEGF-A121 (Homo sapiens, UniProt P15692 SEQ:1-121); test: competition; TR-FRET; settings: tags: glycan-biotinylated for SPR/FRET/AlphaLISA; Acro BioSystems, Biolegend; chain copies: 2 (stated); ssRNA; all G 2'-F; A,C,U 2'-OMe; 5' C6NH2; 3' idT
Method: Briefly, for competition TR-FRET, 2-fold dilutions of thermally equilibrated aptamers were made in TR-FRET Buffer (50 mM MOPS, pH 7.4, 125 mM NaCl, 5 mM KCl, 50 μM CHAPS, 0.1 mg/mL BSA, 1 mM CaCl₂, and 1 mM MgCl₂). 5 μL of aptamer or control solution was added to a 15 μL mix of glycan biotinylated […] (5 nM final), ALEXA FLUOR® 647-labeled Aptamer (30 nM final), and Streptavidin-Eu (Perkin Elmer; 2.5 nM final) in a black wall low volume 384 well plate (Greiner). For control, 5 μl of 1000-fold excess of unlabeled parent aptamer or 5 μl TR-FRET buffer alone was added to the mix of ALEXA FLUOR® 647-labeled aptamer, biotin-VEGF-A, and Streptavidin-Eu. The plate was covered with a plate seal and subsequently incubated in the dark for 1 hour at room temperature. The plate was read on a Biotek CYTATION™ 5 plate reader. Samples were excited at 330 nm and fluorescent values were collected at 665 nm. Data analysis was performed by subtracting the background value and plotting as percent inhibition, normalized to baseline in the absence of competitor. The values were fit by [Inhibitor] vs. response-Variable slope (four parameters) using GraphPad Prism Version 7.0 and then normalized to aptamer control to obtain an IC₅₀ relative to parent aptamer. Data is presented as log values of relative IC₅₀.
Activity of each of these variants were tested using a time resolved competition TR-FRET assay, as described in Example 7, in which a labeled parent was competed with increasing concentrations of unlabeled variants for binding to VEGF-A₁₂₁.

Sequence of VEGF-A121 (P15692 other isoform, or with tags, fused parts or gaps): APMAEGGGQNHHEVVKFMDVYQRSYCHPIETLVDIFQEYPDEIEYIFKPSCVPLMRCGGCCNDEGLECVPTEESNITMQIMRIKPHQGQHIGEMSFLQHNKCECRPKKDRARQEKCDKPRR

| Sequence | binding signal |
| --- | --- |
| AGGCCGCCUCCGCGCGGAGAGGUUUCAUUAUCUCGUUUGGCGGCUU | ~7 fold worse IC50 vs Aptamer 26 |
| AGGCCGCCUCCGUGCGGAGGGGUUUCAUUAUCCCGUUUGGCGGCUU | 4 fold worse IC50 vs Aptamer 26 |
| AGGCCGCCUCCGCGCGGAGAGGGUUCAUUCCCUCGUUUGGCGGCUU | ~9 fold worse IC50 vs Aptamer 26 |
| AGGCCGCCUCCGCGCGGAGGGGUUCAUAUCCCGUUUGGCGGCUU | ~8 fold worse IC50 vs Aptamer 26 |
| AGGCCGCCUCCGCGCGGACCGGUUUCAUUACCGGGUUUGGCGGCUU | ~9 fold worse IC50 vs Aptamer 26 |
